This is an account of results in ChEMBL document CHEMBL3988442, “University of Dundee, Small-Polar-MMV Screening Library” (2021).

For some of these results: Potency and affinity values are given separately.

Set-up in all cases: scale not given: direction of the effect not stated beside the values
The target in test [1] is Protein translocase subunit SecA (Escherichia coli (strain K12)) (UniProt P10408). Kind of test: Assay to Identify E. coli SecA ATPase Inhibitors. The test is classed as functional. The note with it: 30 µM.
Test [2] has as its target T1, Ubiquitin-activating enzyme e1, putative (Leishmania donovani (strain BPK282A1)) (UniProt E9BSI1).
T1 sequence (whole entry): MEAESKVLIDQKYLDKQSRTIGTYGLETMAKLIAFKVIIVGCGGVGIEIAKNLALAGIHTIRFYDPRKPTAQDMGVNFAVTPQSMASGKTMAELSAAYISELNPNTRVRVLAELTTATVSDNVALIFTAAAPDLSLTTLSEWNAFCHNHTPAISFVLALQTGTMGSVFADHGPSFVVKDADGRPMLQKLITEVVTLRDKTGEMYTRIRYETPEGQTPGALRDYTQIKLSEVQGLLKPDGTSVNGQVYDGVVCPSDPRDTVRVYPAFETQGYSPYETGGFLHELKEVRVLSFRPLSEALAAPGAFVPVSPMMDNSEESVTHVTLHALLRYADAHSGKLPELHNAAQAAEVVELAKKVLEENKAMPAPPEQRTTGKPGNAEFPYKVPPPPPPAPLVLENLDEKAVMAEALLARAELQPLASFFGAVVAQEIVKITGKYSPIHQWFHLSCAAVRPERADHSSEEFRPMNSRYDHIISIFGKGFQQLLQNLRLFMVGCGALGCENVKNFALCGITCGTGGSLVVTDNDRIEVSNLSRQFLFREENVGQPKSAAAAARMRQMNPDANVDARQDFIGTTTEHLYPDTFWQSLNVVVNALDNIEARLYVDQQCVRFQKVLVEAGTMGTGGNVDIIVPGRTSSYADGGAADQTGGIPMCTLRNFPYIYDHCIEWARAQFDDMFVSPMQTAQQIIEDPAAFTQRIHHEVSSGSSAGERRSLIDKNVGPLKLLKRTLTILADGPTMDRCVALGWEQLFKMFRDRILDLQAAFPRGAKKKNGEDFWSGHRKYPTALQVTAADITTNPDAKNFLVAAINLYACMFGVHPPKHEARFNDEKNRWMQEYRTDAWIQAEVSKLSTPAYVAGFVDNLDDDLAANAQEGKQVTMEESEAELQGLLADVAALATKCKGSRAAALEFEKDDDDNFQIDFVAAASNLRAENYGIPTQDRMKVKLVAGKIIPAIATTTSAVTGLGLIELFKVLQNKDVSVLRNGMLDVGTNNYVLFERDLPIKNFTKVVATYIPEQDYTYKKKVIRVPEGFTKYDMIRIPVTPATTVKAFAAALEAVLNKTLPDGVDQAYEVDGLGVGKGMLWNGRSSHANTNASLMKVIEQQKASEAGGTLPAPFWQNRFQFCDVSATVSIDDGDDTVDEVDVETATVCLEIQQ
Kind of test: Leishmania donovani Ubiquitin Activating Enzyme (LdE1). It is filed as functional. The settings on record: 30 µM.

Test [3] addresses AMP-activated protein kinase, AMPK (Homo sapiens) (UniProt P54646+O43741+P54619+Q9UGJ0+Q9Y478+Q13131+Q9UGI9). The experiment in a line: AMP-dependent Kinase enzyme assay. An in vitro enzyme assay that detects ADP turnover that is directly proportional to AMPK activity. This uses naive AMPK that is activated during the assay with MK-8722. The test is classed as functional. The settings on record: 30 µM.

Test [4] addresses Sialic acid-binding Ig-like lectin 9 (Homo sapiens) (UniProt Q9Y336). The experiment in a line: Hs-Siglec9 ALPHAscreen SOP 20170721. The settings on record: 10 µM. Background: Alpha assays give light when donor and acceptor beads are brought close together.
A further test relates to Trypanosoma cruzi. Kind of test: Trypanosoma cruzi phosphomannomutase and mannose-1-phosphate guanylyltransferase assay. The test is classed as functional. The settings on record: 10 µM.
Test [5] addresses T2, Arginase-2, mitochondrial (Homo sapiens) (UniProt P78540).
T2 sequence (whole entry): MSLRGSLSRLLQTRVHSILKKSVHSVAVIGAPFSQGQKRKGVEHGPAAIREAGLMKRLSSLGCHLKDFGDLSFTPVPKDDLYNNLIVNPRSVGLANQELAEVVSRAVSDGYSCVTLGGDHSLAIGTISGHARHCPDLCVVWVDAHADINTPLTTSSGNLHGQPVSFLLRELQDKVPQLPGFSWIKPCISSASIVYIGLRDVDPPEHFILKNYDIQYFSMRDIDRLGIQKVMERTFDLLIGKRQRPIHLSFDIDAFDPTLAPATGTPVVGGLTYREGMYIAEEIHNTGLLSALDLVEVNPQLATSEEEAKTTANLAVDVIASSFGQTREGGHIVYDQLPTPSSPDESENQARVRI
The experiment in a line: in vitro enzyme assay to detect the production of urea directly proportional to the activity of Arginase II. Further: in the data most compounds retested in dose-response had high values. The settings on record: 33.3 µM. It is filed as functional.

The target in test [6] is T3, Proteasome subunit beta (Trypanosoma cruzi) (UniProt O96673).
T3 sequence (whole entry): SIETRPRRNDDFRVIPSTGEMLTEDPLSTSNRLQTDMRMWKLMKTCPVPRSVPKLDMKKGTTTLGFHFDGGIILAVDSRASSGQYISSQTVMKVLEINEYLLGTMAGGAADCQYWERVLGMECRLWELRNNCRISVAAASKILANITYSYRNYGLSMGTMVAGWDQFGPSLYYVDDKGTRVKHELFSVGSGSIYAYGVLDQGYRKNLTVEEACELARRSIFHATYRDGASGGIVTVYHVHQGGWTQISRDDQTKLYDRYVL
Kind of test: Trypanosoma cruzi proteasome chymotrypsin-like activity (TcProtChymo) assay. Further: in the data most compounds retested in dose-response had high values. The test is classed as functional. The note with it: 9.37 µM.

The species entered for another test is Homo sapiens. Kind of test: To identify inhibition of the IFN signalling (Jak-Stat) pathway via expression of an eGFP reporter gene under the control of an IFN-stimulated response element (ISRE) containing MxA promoter. The note with it: 30 µM. The test is classed as functional. (In general: In a reporter assay the amount or activity of a reporter protein is the signal.)

Test [7] addresses T4, Tyrosyl-tRNA synthetase, putative (Trypanosoma cruzi (strain CL Brener)) (UniProt Q4DSP6).
T4 sequence (whole entry): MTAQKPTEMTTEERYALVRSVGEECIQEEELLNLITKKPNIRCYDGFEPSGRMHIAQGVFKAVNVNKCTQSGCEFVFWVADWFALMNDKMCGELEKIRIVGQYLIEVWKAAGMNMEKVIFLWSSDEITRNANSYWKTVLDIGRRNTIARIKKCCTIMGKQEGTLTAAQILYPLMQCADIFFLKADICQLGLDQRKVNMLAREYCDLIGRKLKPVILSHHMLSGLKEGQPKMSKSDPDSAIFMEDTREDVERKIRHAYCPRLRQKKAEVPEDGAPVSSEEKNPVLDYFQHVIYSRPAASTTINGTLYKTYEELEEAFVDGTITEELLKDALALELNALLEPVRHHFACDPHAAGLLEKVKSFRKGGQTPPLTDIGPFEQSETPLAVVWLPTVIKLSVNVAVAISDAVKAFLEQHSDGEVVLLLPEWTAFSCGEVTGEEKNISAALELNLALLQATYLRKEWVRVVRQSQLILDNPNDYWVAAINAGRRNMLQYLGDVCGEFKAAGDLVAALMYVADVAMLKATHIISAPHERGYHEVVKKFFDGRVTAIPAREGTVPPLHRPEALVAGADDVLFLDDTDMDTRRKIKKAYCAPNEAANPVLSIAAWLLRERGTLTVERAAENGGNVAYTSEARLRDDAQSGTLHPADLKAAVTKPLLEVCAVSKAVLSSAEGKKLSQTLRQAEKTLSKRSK
The experiment in a line: Trypanosoma cruzi tyrosyl tRNA synthetase (TcYRS) _High Tyrosine SOP. Further: in the data most compounds retested in dose-response had high values. The test is classed as functional. The note with it: 30 µM.

Test [8] has as its target T4, Tyrosyl-tRNA synthetase, putative (Trypanosoma cruzi (strain CL Brener)). The experiment in a line: Trypanosoma cruzi tyrosyl tRNA synthetase (TcYRS) SOP. It is filed as functional. The note with it: 30 µM.
The target of test [9] is Chromo domain-containing protein 1 (Saccharomyces cerevisiae (strain ATCC 204508 / S288c) (Baker's yeast)) (UniProt P32657). The experiment in a line: ScCHD-1 Enzyme Inhibition Assay. Further: in the data most compounds retested in dose-response had high values. The note with it: 30 µM. The test is classed as functional.
Chain of Chromo domain-containing protein 1 (Saccharomyces cerevisiae (strain ATCC 204508 / S288c) (Baker's yeast)) (P32657 whole entry, the tested form may be a part): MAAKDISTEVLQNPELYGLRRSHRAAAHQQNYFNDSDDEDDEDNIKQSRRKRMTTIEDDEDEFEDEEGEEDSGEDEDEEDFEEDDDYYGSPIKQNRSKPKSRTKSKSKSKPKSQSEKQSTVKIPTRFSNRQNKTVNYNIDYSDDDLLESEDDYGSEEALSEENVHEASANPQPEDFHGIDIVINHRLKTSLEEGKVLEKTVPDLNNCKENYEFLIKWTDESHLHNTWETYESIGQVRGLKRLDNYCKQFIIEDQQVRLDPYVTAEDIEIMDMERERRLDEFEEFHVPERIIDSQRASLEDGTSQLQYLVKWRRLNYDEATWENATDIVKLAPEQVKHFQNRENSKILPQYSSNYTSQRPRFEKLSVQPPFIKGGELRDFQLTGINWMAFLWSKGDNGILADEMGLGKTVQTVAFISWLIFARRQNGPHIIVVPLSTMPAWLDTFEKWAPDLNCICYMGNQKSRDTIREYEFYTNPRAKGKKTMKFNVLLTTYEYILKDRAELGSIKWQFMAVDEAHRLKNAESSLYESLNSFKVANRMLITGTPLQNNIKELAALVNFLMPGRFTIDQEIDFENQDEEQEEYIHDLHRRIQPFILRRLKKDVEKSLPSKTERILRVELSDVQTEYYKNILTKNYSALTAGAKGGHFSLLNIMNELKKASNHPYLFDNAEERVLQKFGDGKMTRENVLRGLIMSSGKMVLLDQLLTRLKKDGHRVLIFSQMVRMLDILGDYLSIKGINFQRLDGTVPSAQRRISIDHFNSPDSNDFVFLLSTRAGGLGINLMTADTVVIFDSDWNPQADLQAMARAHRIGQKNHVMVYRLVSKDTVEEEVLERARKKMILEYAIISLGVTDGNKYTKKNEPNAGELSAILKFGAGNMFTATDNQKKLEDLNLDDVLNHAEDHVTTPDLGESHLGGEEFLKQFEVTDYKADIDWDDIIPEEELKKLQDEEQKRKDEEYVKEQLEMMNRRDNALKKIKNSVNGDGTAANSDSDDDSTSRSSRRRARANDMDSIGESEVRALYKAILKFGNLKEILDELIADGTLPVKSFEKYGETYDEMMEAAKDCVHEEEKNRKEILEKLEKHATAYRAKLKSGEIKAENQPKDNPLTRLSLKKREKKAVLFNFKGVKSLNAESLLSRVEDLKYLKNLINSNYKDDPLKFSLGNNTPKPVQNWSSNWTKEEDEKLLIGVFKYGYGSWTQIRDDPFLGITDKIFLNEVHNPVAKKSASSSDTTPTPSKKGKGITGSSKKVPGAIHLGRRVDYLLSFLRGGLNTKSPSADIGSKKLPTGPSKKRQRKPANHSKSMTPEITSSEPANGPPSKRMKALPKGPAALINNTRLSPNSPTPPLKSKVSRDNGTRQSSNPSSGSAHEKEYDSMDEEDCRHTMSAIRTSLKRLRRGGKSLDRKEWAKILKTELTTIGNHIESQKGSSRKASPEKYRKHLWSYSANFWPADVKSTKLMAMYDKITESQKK

Chain of Protein translocase subunit SecA (Escherichia coli (strain K12)) (P10408 whole entry): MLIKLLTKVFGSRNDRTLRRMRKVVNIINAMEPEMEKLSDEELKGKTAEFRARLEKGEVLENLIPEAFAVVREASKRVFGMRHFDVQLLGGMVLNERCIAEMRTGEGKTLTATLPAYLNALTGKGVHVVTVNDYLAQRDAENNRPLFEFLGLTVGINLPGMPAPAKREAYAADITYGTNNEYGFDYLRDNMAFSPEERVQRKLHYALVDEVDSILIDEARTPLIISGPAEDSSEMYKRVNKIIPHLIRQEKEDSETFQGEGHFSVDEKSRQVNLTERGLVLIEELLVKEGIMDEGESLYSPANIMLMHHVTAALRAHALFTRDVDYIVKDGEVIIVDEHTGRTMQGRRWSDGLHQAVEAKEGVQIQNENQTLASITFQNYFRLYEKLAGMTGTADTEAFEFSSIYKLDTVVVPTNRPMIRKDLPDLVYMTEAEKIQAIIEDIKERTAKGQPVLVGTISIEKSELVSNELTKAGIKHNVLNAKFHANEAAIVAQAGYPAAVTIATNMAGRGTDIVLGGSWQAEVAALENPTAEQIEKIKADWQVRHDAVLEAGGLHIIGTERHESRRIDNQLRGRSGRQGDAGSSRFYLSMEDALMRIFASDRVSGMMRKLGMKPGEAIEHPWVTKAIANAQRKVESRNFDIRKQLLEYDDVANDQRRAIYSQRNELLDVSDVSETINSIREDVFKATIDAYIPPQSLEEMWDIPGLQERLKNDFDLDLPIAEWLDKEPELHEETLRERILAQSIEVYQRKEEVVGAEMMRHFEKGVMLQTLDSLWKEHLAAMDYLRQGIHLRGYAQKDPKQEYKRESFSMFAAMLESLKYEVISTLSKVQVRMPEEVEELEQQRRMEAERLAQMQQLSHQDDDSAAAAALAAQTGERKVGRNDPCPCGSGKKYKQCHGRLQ
Chain of Sialic acid-binding Ig-like lectin 9 (Homo sapiens) (Q9Y336 whole entry): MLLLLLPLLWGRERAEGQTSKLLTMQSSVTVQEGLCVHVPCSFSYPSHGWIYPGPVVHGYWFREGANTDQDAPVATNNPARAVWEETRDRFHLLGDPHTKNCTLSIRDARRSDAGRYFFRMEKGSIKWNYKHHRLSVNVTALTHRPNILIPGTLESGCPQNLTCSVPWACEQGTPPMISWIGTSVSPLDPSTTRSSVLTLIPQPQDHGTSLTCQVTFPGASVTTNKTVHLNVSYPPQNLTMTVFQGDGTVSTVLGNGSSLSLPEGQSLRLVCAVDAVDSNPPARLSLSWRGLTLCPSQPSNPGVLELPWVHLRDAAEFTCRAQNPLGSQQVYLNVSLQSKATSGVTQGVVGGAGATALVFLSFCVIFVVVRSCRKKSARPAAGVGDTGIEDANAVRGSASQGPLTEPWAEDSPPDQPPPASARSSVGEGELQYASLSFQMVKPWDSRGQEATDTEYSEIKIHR

Consider `Cn1cc(C[C@H]2[C@@H](O)CCN2C(=O)C2CC=CC2)cn1`, for which the Percent Effect in [1] was -1.02%; in test [2], 7.79%; in test [3], 8.48%; in test [4] it was -3.96%; in the test with Trypanosoma cruzi, 0.69%; in [5], 12.3%. In addition, the Percent Effect is 17.8% in test [6]; 26.4% in the test listed under Homo sapiens; 1.06% in test [7]; 14.1% in [8]; -9.76% in test [9].

`CCCNC(=O)CSc1nnc2[nH]c(=O)cc(CC)n12`: the Percent Effect was -1.19% in [1]; 19.2% in test [2]; -3.66% in test [3]; 6.46% in [4]; 1.37% with Trypanosoma cruzi; -1.36% in [5]. The Percent Effect is 15.4% in [6]; 10.2% in the test filed under Homo sapiens; 7.53% in test [7]; 17.5% in [8]; -7.28% in test [9].

As to `Cc1ccc(CN2Cc3c(C(=O)N(C)C)nn(C)c3C2)s1`, the Percent Effect was -0.916% in test [1]; -19.2% in [2]; -24.4% in [3]; 6.15% in test [4]; 6.75% in the test on Trypanosoma cruzi; -1.2% in test [5]. The Percent Effect in [6] was 7.79%; in the test listed under Homo sapiens, -12.5%; in [7], 3.12%; in test [8] it was 11.1%; in test [9] it was -3.35%.

On to `CSc1ccc(CNC(c2ccccc2)c2nccn2C)cc1` (stereo unspecified), for which the Percent Effect in test [1] is -5.49%; in test [2] it was 21.6%; in [3], -4%; in test [4], 8.74%; in the test on Trypanosoma cruzi, 7.71%; in [5], -2.77%. For the same compound, the Percent Effect in test [6] is 11.1%; in the test listed under Homo sapiens, 24.1%; in test [7] it was 10.9%; in test [8], 30.5%; in test [9], -6.68%.

Take `CCOC(CC)C(=O)NCc1ccnc(Oc2ccc(F)cc2)c1` (stereo unspecified): the Percent Effect in [1] was -0.936%; in test [2], -2.7%; in test [3] it was -2.91%; in [4], 0.458%; in the test on Trypanosoma cruzi, -3.28%; in [5], 4.29%. Moreover, the Percent Effect in test [6] was 11%; in the test listed under Homo sapiens, 9.46%; in [7], 7.94%; in test [8], 12.2%; in test [9], -1.51%.

As to `Cn1cc(C2CCCN2C(=O)c2ccc(Br)o2)cn1` (stereo unspecified), the Percent Effect was -4.98% in test [1]; 13.2% in [2]; 2.02% in test [3]; -8.81% in test [4]; -3.64% in the test on Trypanosoma cruzi; 1.08% in test [5]. The Percent Effect in test [6] stood at 1.27%; in the test filed under Homo sapiens, 16.1%; in [7], 0.493%; in [8], 1.24%; in test [9], 1.07%.

Consider `COc1cc(CNC2CCCc3c2cnn3C)cc(OC)c1` (stereo unspecified), for which the Percent Effect was -5.5% in test [1]; 8.11% in test [2]; 139% in [3]; 9.27% in [4]; 1.6% in the test on Trypanosoma cruzi; -3.61% in test [5]. In addition, the Percent Effect in [6] was -1.44%; in the test filed under Homo sapiens, 2.92%; in test [7] it was 5.42%; in [8], 3.7%; in [9], -10%.

Regarding `Cc1nc(C)n(CC2CCCN2CC(=O)Nc2cc(C(C)C)no2)n1` (stereo unspecified), the Percent Effect was -3.86% in [1]; 18.4% in test [2]; -3.35% in [3]; 10.4% in test [4]; 1.03% in the test with Trypanosoma cruzi; -0.36% in [5]. For the same compound, the Percent Effect in test [6] is 8.21%; in the test listed under Homo sapiens, 22.5%; in test [7], 4.43%; in test [8], 16.1%; in test [9], -3.86%.

Consider `O=C(NCc1cc[nH]n1)NC1CCCN(c2ncccn2)C1` (stereo unspecified), for which the Percent Effect in [1] is -1.16%; in [2], 10.5%; in test [3], 6.14%; in [4] it was -0.458%; with Trypanosoma cruzi it was -4.58%; in test [5] it was -4.73%. Besides, the Percent Effect in [6] is 16%; in the test filed under Homo sapiens it was -3.24%; in test [7], 4.25%; in [8] it was 13%; in test [9] it was -5.61%.

For the compound `COc1cccc(CNC(=O)CC2CSc3ncc(C)c(=O)n32)c1` (stereo unspecified), the Percent Effect in test [1] was -1.02%; in [2], 15.6%; in test [3], 31.4%; in test [4] it was -9.59%; with Trypanosoma cruzi it was -5.03%; in test [5], 3.23%. Moreover, the Percent Effect was 13.9% in test [6]; 16.4% in the test listed under Homo sapiens; 5.29% in test [7]; 3.85% in [8]; -9.11% in test [9].

`c1ccc(CCN2CCOC(Cn3cccn3)C2)nc1` (stereo unspecified): the Percent Effect was -6.2% in test [1]; 5.2% in test [2]; -1.28% in test [3]; 6.84% in [4]; 7.54% with Trypanosoma cruzi; 1.05% in test [5]. In addition, the Percent Effect is 3.15% in test [6]; 5.5% in the test listed under Homo sapiens; 3.81% in test [7]; 11.8% in test [8]; -7.53% in [9].
